Assay [1] is described as follows: qHTS RealTime-Glo MT Cell Viability Assay in HepG2 cells - 8 hour (AID 1224873). Note: nearly all actives have a fitted effect of over 55% in size. The gist of the method:
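HepG2 cells (600/well) mixed with RealTime-Glo MT reagent, settled 5 h at 37 C/5% CO2 before compound addition. Nonlytic NanoLuc luminescence from viable-cell prosubstrate reduction read repeatedly during 40 h treatment at 37 C.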
(In general: qHTS replaces the single test concentration by a dilution series.)

Assay [2] can be described thus: qHTS RealTime-Glo MT Cell Viability Assay in HEK293 cells - 40 hour (AID 1224874). Note: nearly all actives have a fitted effect of over 50% in size. To be noted: RealTime-Glo luminescence; max response: stronger effect = lower value. In short, it runs like this: (§1)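 Measured as luminescence from the same continuously cultured HEK293 wells at successive time points (0, 8, 16, 24, 32, 40 h) after compound addition. Reagent present from seeding; dosing at 5 h; incubation 37 C.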

Assay [3] in a line: A CellTox Green Cytotoxicity Assay to monitor cytotoxicity in HEK293 cells - 24 hour (AID 1224875). Note: nearly all actives have a fitted effect of over 45% in size. In short, it runs like this:
(§2)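 Homogeneous no-lysis format: HEK293 cell suspension mixed with CellTox Green reagent, seeded, incubated 5 h at 37 C/5% CO2, then dosed by pintool with compound in DMSO.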

The nature of assay [4]: A CellTox Green Cytotoxicity Assay to monitor cytotoxicity in HepG2 cells - 16 hour (AID 1224876). Note: nearly all actives have a fitted effect of over 45% in size. In short, it runs like this: (§3)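 Fluorescent DNA-binding dye, 600 HepG2 cells/well, 5 h preincubation then compound in DMSO; same plates read at 0–40 h, 37 C.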
Assay [5] can be described thus: qHTS RealTime-Glo MT Cell Viability Assay in HepG2 cells - 32 hour (AID 1224877). Note: nearly all actives have a fitted effect of over 55% in size. In short, it runs like this:
(§4)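 Real-time, nonlytic viability: 600 HepG2 cells/well mixed with NanoLuc enzyme plus prosubstrate; 5 h settle, compound (DMSO) added by pintool; luminescence monitored over 40 h at 37 C.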

Assay [6] is described as follows: A CellTox Green Cytotoxicity Assay to monitor cytotoxicity in HepG2 cells - 24 hour (AID 1224878). Note: nearly all actives have a fitted effect of over 45% in size. The gist of the method: as §3
A short description of assay [7]: A CellTox Green Cytotoxicity Assay to monitor cytotoxicity in HepG2 cells - 40 hour (AID 1224879). Note: nearly all actives have a fitted effect of over 40% in size. In short, it runs like this:
as §3

Assay [8] can be described thus: qHTS RealTime-Glo MT Cell Viability Assay in HEK293 cells - 0 hour (AID 1224880). Note: nearly all actives have a fitted effect of over 45% in size. In short, it runs like this:
as §1

A short description of assay [9]: A CellTox Green Cytotoxicity Assay to monitor cytotoxicity in HEK293 cells - 32 hour (AID 1224881). Note: nearly all actives have a fitted effect of over 40% in size. The gist of the method: as §2
The nature of assay [10]: A CellTox Green Cytotoxicity Assay to monitor cytotoxicity in HepG2 cells - 32 hour (AID 1224883). Note: nearly all actives have a fitted effect of over 50% in size. In short, it runs like this: as §3
Assay [11] in a line: A CellTox Green Cytotoxicity Assay to monitor cytotoxicity in HEK293 cells - 8 hour (AID 1224884). Note: nearly all actives have a fitted effect of over 35% in size. The gist of the method: as §2
Assay [12] is described as follows: qHTS RealTime-Glo MT Cell Viability Assay in HepG2 cells - 16 hour (AID 1224885). Note: nearly all actives have a fitted effect of over 50% in size. The gist of the method:
as §4

Assay [13] is described as follows: qHTS RealTime-Glo MT Cell Viability Assay in HEK293 cells - 24 hour (AID 1224886). Note: nearly all actives have a fitted effect of over 50% in size. The gist of the method:
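Cells + reagent dispensed (600 cells/well, HEK293) → 5 h at 37 C/5% CO2 → 23 nL compound in DMSO pinned → 40 h at 37 C → luminescence read at 0, 8, 16, 24, 32, 40 h.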

A short description of assay [14]: qHTS RealTime-Glo MT Cell Viability Assay in HEK293 cells - 8 hour (AID 1224887). Note: nearly all actives have a fitted effect of over 50% in size. The gist of the method: as §1
Assay [15] in a line: A CellTox Green Cytotoxicity Assay to monitor cytotoxicity in HEK293 cells - 16 hour (AID 1224888). Note: nearly all actives have a fitted effect of over 35% in size. The gist of the method: as §2
Assay [16] can be described thus: qHTS RealTime-Glo MT Cell Viability Assay in HepG2 cells - 0 hour (AID 1224889). Note: nearly all actives have a fitted effect of over 50% in size. In short, it runs like this: as §4
Assay [17] is described as follows: A CellTox Green Cytotoxicity Assay to monitor cytotoxicity in HepG2 cells - 8 hour (AID 1224890). Note: nearly all actives have a fitted effect of over 45% in size. In short, it runs like this:
as §3

A short description of assay [18]: qHTS assay to identify small molecule antagonists of the estrogen receptor alpha (ER-alpha) signaling pathway using the BG1 cell line in the presence of 0.1 nM 17-beta-estradiol - cell viability counter screen (AID 1259241). Note: nearly all actives have a fitted effect of over 40% in size. The gist of the method:
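VM7Luc4E2 cells (endogenous ER-alpha, 4×ERE-luciferase), hormone-starved 5 days in charcoal-stripped FBS, were treated with compounds plus 0.1 nM 17beta-estradiol for 22 hr at 37C; viability read in same wells as CellTiter-Fluor live-cell protease fluorescence.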

The nature of assay [19]: qHTS assay to identify small molecule antagonists of the androgen receptor (AR) signaling pathway using the MDA cell line in the presence of 0.5 nM R1881 - cell viability counter screen (AID 1259242). Note: nearly all actives have a fitted effect of over 45% in size. In short, it runs like this:
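Human breast carcinoma MDA-kb2 cells, cultured without CO2, receive compounds alongside 0.5 nM (final) R1881 agonist. After 16 hr at 37C, viability is taken as live-cell protease signal.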

Assay [20] can be described thus: A CellTox Green Cytotoxicity Assay to monitor cytotoxicity in HepG2 cells - 0 hour (AID 1224882). Note: nearly all actives have a fitted effect of over 35% in size. The gist of the method:
as §3

SMILES strings stand for the structures. Where “and” joins values, the source holds several entries; their conditions need not be identical. Equal entries are not always repeated. Records with an inconclusive call do not appear. Where a structure was tested more than once in an assay, its records may differ in their call. Calls of active or inactive are those of the source. Calls come from the whole dose curve; as a rule, active = well fitted curve in the direction sought with a large enough effect in the repeat runs; inconclusive = weak or mixed curves; inactive = no such curve, though single readings can be large; an effect the other way counts as inactive or inconclusive.
% is set by controls: 0 for no effect and ±100 for the full control effect; potency is the fitted concentration of half-maximal effect.

Turning to `COc1ccc(CCN2CCC(Nc3nc4ccccc4n3Cc3ccc(F)cc3)CC2)cc1`, the Potency is 35.4 µM (active) and 23.9 µM (active) in [1]; 5.62 µM (active) and 10.7 µM (active) in [2]; 17.8 µM (active) and 23.9 µM (active) in assay [3]; 31.6 µM (active) and 21.3 µM (active) in [4]; 15.8 µM (active) and 10.7 µM (active) in assay [5]; 19.9 µM (active) and 9.52 µM (active) in assay [6]. In addition, the Potency in [7] was 15.8 µM (active) and 8.49 µM (active); in assay [9], 14.1 µM (active) and 23.9 µM (active); in [10], 19.9 µM (active) and 9.52 µM (active); in assay [11], 44.6 µM (active) and 26.8 µM (active); in [12], 28.1 µM (active) and 21.3 µM (active); in assay [13] it was 6.3 µM (active) and 10.7 µM (active). Besides, the Potency in [14] was 12.6 µM (active) and 9.52 µM (active); in assay [15], 35.4 µM (active) and 26.8 µM (active); in assay [17], 39.8 µM (active) and 23.9 µM (active); in assay [18], 49.6 µM (active); in assay [19] it was 17.6 µM (active) and 21.1 µM (active). In addition, the Potency result in [8] and in assay [16] was “inactive” in each case.

As for `NC(N)=NC(=O)Cc1c(Cl)cccc1Cl`, the Potency result in assay [1], in assay [3], in assay [4], in assay [5], in assay [6] and in [7] was “inactive” throughout. The Potency entry in [8], in [9], in assay [10], in assay [11], in [12] and in [13] was “inactive” in each case. The Potency result in assay [14], in assay [15], in [16], in assay [17], in [18] and in assay [19] was “inactive” in each case. Besides, the max response in assay [2] was -13.5% (inactive).

Regarding `CCCCCCC(O)CCCCCCCCCCC(=O)O` (configuration not stated), the Potency entry in assay [1], in assay [3], in assay [4], in assay [5], in [6] and in [7] was “inactive” throughout. The Potency result in assay [8], in [9], in assay [10], in assay [11], in assay [12] and in assay [13] was “inactive” throughout. Moreover, the Potency entry in assay [14], in [15], in assay [16], in assay [17], in [18] and in assay [19] was “inactive” each time. Moreover, in assay [2], the max response was -19.9% (inactive) and -13.9% (inactive).

Regarding `Nc1cc(Cl)c(-c2cc(Cl)c(N)cc2Cl)cc1Cl`, the Potency result in [1], in assay [3], in [5], in assay [8], in assay [9] and in [20] was “inactive” each time. Moreover, the Potency result in assay [11], in assay [14], in assay [15], in assay [16], in assay [17] and in [18] was “inactive” each time. Also, the Potency entry in [19] was “inactive”. For the same compound, the Potency in assay [2] is 6.91 µM (active) and 1.74 µM (active); in [4] it was “inactive and 54.9 µM (active)”; in assay [6], “inactive and 54.9 µM (active)”; in assay [7] it was 4.36 µM (active) and 54.9 µM (active); in assay [10], 17.4 µM (active) and 54.9 µM (active); in assay [13], 11 µM (active).

`CC(C)CCOCc1ccccc1`: the Potency result in assay [1], in assay [3], in assay [4], in assay [5], in assay [6] and in assay [7] was “inactive” each time. The Potency result in assay [8], in assay [9], in [20], in assay [10], in [11] and in assay [12] was “inactive” in each case. For the same compound, the Potency entry in assay [13], in assay [14], in [16] and in assay [17] was “inactive” each time. For the same compound, the max response in assay [2] is 2.97% (inactive).

`c1ccc2cc3c(ccc4ccccc43)cc2c1`: the Potency result in assay [1], in assay [3], in [4], in assay [5], in assay [6] and in [8] was “inactive” throughout. The Potency result in [9], in assay [20], in [10], in [11], in [12] and in assay [13] was “inactive” in each case. Further, the Potency result in [14], in assay [16], in assay [17] and in assay [19] was “inactive” each time. Besides, the max response in [2] was 0.679% (inactive). The Potency in assay [7] was 21.9 µM (active) and inactive.

For the compound `CC(=O)OCC1=C(C(=O)O)N2C(=O)[C@@H](NC(=O)Cc3cccs3)[C@H]2SC1`, the Potency entry in assay [1], in assay [3], in assay [4], in assay [5], in assay [6] and in assay [7] was “inactive” each time. For the same compound, the Potency result in [8], in [9], in assay [10], in [11], in assay [12] and in assay [13] was “inactive” throughout. In addition, the Potency result in [14], in [15], in [16], in assay [17] and in [18] was “inactive” each time. The max response in assay [2] is 6.98% (inactive).

`C=CC(=O)OCCCCCCCC`: the Potency result in [1], in assay [3], in [4], in assay [5], in [6] and in assay [7] was “inactive” throughout. Moreover, the Potency entry in [8], in assay [9], in assay [10], in assay [11], in [12] and in assay [13] was “inactive” throughout. The Potency entry in assay [14], in assay [15], in assay [16], in [17], in assay [18] and in assay [19] was “inactive” throughout. Moreover, the max response in [2] is 3.71% (inactive).

As for `CCC[C@H](N[C@@H](C)C(=O)N1[C@H](C(=O)O)C[C@@H]2CCCC[C@@H]21)C(=O)OCC`, the Potency entry in assay [1], in assay [3], in [4], in [5], in [6] and in assay [7] was “inactive” in each case. In addition, the Potency entry in assay [8], in assay [9], in [20], in assay [10], in [11] and in assay [12] was “inactive” in each case. In addition, the Potency entry in assay [13], in assay [14], in [15], in assay [16] and in [19] was “inactive” throughout. Also, the max response in assay [2] is 4.1% (inactive) and 12.6% (inactive).

Consider `CC(=O)O[C@]1(C(C)=O)CC[C@H]2[C@@H]3C[C@H](C)C4=CC(=O)CC[C@]4(C)[C@H]3CC[C@@]21C`, for which the Potency entry in [1], in [3], in [4], in assay [5], in assay [6] and in assay [7] was “inactive” in each case. Moreover, the Potency result in assay [9], in assay [10], in assay [11], in [12], in assay [14] and in assay [18] was “inactive” each time. For the same compound, the Potency entry in assay [19] was “inactive”. The Potency was 19.5 µM (active) and 9.52 µM (active) in assay [2]; 691 nM (active) and 756 nM (active) in assay [8]; “inactive and 37.9 nM (active)” in assay [20]; 15.5 µM (active) in [13]; 174 nM (active) and 301 nM (active) in [16].

On to `O=C(O)c1cc(Cl)cc(Cl)c1`, for which the Potency result in assay [1], in [3], in assay [4], in assay [5], in assay [6] and in assay [7] was “inactive” each time. In addition, the Potency result in assay [8], in assay [9], in [20], in assay [10], in assay [11] and in assay [12] was “inactive” in each case. Besides, the Potency entry in [13], in assay [14], in [16], in assay [17] and in assay [18] was “inactive” each time. Further, the max response in assay [2] is 8.11% (inactive).

For the origin of these results see PubChem BioAssay (Tox21).
